Test results as given in PubChem BioAssay AID1159580 (chemical genetic matrix, 2015).
Where “and” joins values, the source holds several entries; their conditions need not be identical. Equal entries are not always repeated. Hit rate of the full screen: of about 5,500 compounds, about 2,000 (36%) were called active. About 18% were inconclusive and are not listed. Rule as the data show it: active = normalized growth mostly below about 0.91 (no sharp cut-off); inconclusive = no clear call, values can overlap the other calls; inactive = mostly above about 0.92. Some of the results follow.

Test: chemical genetic growth profiling, strain panel (AID 1159580);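 also: tested at 20 µM; growth read once vehicle control cultures reached saturation at 30 °C; 1 = growth at the plate median or of vehicle wells; lower values mean less growth of the strain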
Settings: S. cerevisiae deletion strains, growth OD

Measured: normalized growth

COc1ccc2c(c1)OCC(Cc1ccc(OC)c(OC(C)=O)c1)C2=O (configuration not stated)
inactive: locus YAL013W, strain DEP1, stronger effect = lower value 0.979 | locus YAL021C, strain ccr4, stronger effect = lower value 0.974 | locus YAL026C, strain drs2, stronger effect = lower value 0.967 | locus YAL030W, strain snc1, stronger effect = lower value 0.973 | locus YBL061C, strain skt5, stronger effect = lower value 0.967 | locus YBR009C, strain hhf1, stronger effect = lower value 0.983 | locus YBR021W, strain FUR4, stronger effect = lower value 0.883 | locus YBR023C, strain chs3, stronger effect = lower value 0.965 | locus YBR171W, strain sec66, stronger effect = lower value 0.962 | locus YBR229C, strain ROT2, stronger effect = lower value 0.996 | locus YBR231C, strain swc5, stronger effect = lower value 0.969 | locus YBR279W, strain paf1, stronger effect = lower value 0.973 | locus YCL011C, strain gbp2, stronger effect = lower value 0.985 | locus YCL016C, strain dcc1, stronger effect = lower value 0.985 | locus YCL029C, strain bik1, stronger effect = lower value 1.01 | locus YCL061C, strain MRC1, stronger effect = lower value 0.976 | locus YCL069W, strain vba3, stronger effect = lower value 0.982 | locus YCR088W, strain abp1, stronger effect = lower value 0.984 | locus YDL005C, strain med2, stronger effect = lower value 0.963 | locus YDL035C, strain GPR1, stronger effect = lower value 0.99 | locus YDL040C, strain nat1, stronger effect = lower value 0.96 | locus YDL074C, strain BRE1, stronger effect = lower value 1.01 | locus YDL101C, strain DUN1, stronger effect = lower value 0.988 | locus YDL134C, strain PPH21, stronger effect = lower value 0.952 | locus YDL185W, strain tfp1, stronger effect = lower value 1.02 | locus YDL192W, strain arf1, stronger effect = lower value 1 | locus YDR001C, strain nth1, stronger effect = lower value 0.982 | locus YDR069C, strain doa4, stronger effect = lower value 0.958 | locus YDR101C, strain arx1, stronger effect = lower value 0.996 | locus YDR137W, strain rgp1, stronger effect = lower value 0.959 | locus YDR150W, strain NUM1, stronger effect = lower value 0.982 | locus YDR159W, strain sac3, stronger effect = lower value 0.975 | locus YDR162C, strain NBP2, stronger effect = lower value 0.957 | locus YDR195W, strain ref2 1.04 | locus YDR297W, strain sur2, stronger effect = lower value 0.978 | locus YDR318W, strain mcm21, stronger effect = lower value 0.992 | locus YDR334W, strain swr1, stronger effect = lower value 0.973 | locus YDR335W, strain msn5, stronger effect = lower value 0.984 | locus YDR388W, stronger effect = lower value 0.998 | locus YDR392W, strain spt3, stronger effect = lower value 0.781 | locus YDR502C, strain sam2, stronger effect = lower value 0.992 | locus YEL003W, strain gim4, stronger effect = lower value 0.992 | locus YEL037C, strain rad23, stronger effect = lower value 0.978 | locus YEL061C, strain CIN8 (second series), stronger effect = lower value 0.984 | locus YEL061C, strain CIN8, stronger effect = lower value 0.993 | locus YER015W, strain faa2, stronger effect = lower value 0.98 | locus YER016W, strain bim1, stronger effect = lower value 0.977 | locus YER110C, stronger effect = lower value 1.02 | locus YER111C, strain swi4, stronger effect = lower value 0.972 | locus YER155C, strain BEM2 (second series), stronger effect = lower value 0.952 | locus YER155C, strain BEM2, stronger effect = lower value 0.981 | locus YER167W, strain BCK2, stronger effect = lower value 0.993 | locus YFR010W, strain ubp6, stronger effect = lower value 0.969 | locus YGL078C, strain dbp3, stronger effect = lower value 1 | locus YGL086W, strain mad1, stronger effect = lower value 1.01 | locus YGL167C, strain pmr1, stronger effect = lower value 0.957 | locus YGL173C, strain kem1, stronger effect = lower value 0.954 | locus YGL227W, strain vid30, stronger effect = lower value 0.979 | locus YGL240W, strain doc1, stronger effect = lower value 0.99 | locus YGL248W, strain PDE1, stronger effect = lower value 0.99 | locus YGL253W, strain hxk2, stronger effect = lower value 0.93 | locus YGR078C, strain PAC10, stronger effect = lower value 0.977 | locus YGR135W, strain pre9, stronger effect = lower value 1 | locus YGR252W, strain gcn5, stronger effect = lower value 1.01 | locus YHR013C, strain ard1, stronger effect = lower value 0.95 | locus YHR027C, strain rpn1, stronger effect = lower value 0.995 | locus YHR030C, strain SLT2, stronger effect = lower value 1 and 1.05 | locus YHR079C, strain IRE1 (second series), stronger effect = lower value 0.987 | locus YHR079C, strain IRE1, stronger effect = lower value 1.01 | locus YHR094C, strain hxt1, stronger effect = lower value 0.992 | locus YHR129C, strain ARP1, stronger effect = lower value 0.998 | locus YHR142W, strain chs7, stronger effect = lower value 0.965 | locus YHR200W, strain rpn10, stronger effect = lower value 1.01 | locus YIL066C, strain RNR3, stronger effect = lower value 0.982 | locus YIL073C, strain SPO22, stronger effect = lower value 0.996 | locus YIL125W, strain kgd1, stronger effect = lower value 1 | locus YIR030C, strain dcg1, stronger effect = lower value 0.987 | locus YJL092W, strain hpr5, stronger effect = lower value 0.98 | locus YJL095W, strain BCK1 (second series), stronger effect = lower value 0.973 | locus YJL095W, strain BCK1, stronger effect = lower value 0.991 and 1.05 | locus YJL115W, strain asf1, stronger effect = lower value 0.983 | locus YJL129C, strain trk1, stronger effect = lower value 0.945 | locus YJL134W, strain LCB3, stronger effect = lower value 1 | locus YJL154C, strain vps35, stronger effect = lower value 0.98 | locus YJL164C, strain tpk1, stronger effect = lower value 0.97 | locus YJL166W, strain qcr8, stronger effect = lower value 0.961 | locus YJL168C, strain set2, stronger effect = lower value 0.99 | locus YJL187C, strain SWE1 (second series), stronger effect = lower value 0.991 | locus YJL187C, strain SWE1, stronger effect = lower value 0.978 | locus YJR043C, strain POL32, stronger effect = lower value 1.01 | locus YJR066W, strain TOR1, stronger effect = lower value 1 | locus YJR075W, strain HOC1, stronger effect = lower value 0.983 | locus YKL009W, strain mrt4, stronger effect = lower value 0.993 | locus YKL068W, stronger effect = lower value 0.984 | locus YKL085W, strain MDH1 (second series), stronger effect = lower value 0.982 | locus YKL085W, strain MDH1, stronger effect = lower value 0.982 | locus YKL160W, strain elf1, stronger effect = lower value 0.98 | locus YKL190W, strain CNB1, stronger effect = lower value 0.974 | locus YKR001C, strain vps1, stronger effect = lower value 1.01 | locus YKR026C, strain gcn3, stronger effect = lower value 0.971 | locus YKR091W, strain srl3, stronger effect = lower value 0.974 | locus YLL001W, strain dnm1, stronger effect = lower value 0.979 | locus YLL026W, stronger effect = lower value 0.976 | locus YLL041C, strain sdh2, stronger effect = lower value 0.987 | locus YLR027C, strain aat2, stronger effect = lower value 0.97 | locus YLR039C, strain RIC1, stronger effect = lower value 1.04 | locus YLR058C, strain SHM2, stronger effect = lower value 0.995 | locus YLR102C, strain apc9, stronger effect = lower value 1 | locus YLR113W, strain HOG1, stronger effect = lower value 0.95 | locus YLR221C, strain rsa3, stronger effect = lower value 0.943 | locus YLR258W, strain gsy2, stronger effect = lower value 0.963 | locus YLR262C, strain YPT6 (second series), stronger effect = lower value 0.965 | locus YLR262C, strain YPT6, stronger effect = lower value 1 | locus YLR268W, strain sec22, stronger effect = lower value 0.992 | locus YLR320W, strain mms22, stronger effect = lower value 0.933 | locus YLR330W, strain CHS5, stronger effect = lower value 0.997 | locus YLR342W, strain FKS1 (second series), stronger effect = lower value 0.993 | locus YLR342W, strain FKS1, stronger effect = lower value 0.948 | locus YLR357W, strain rsc2, stronger effect = lower value 0.974 | locus YLR370C, strain arc18, stronger effect = lower value 0.981 | locus YLR371W, strain rom2, stronger effect = lower value 1.01 | locus YLR384C, strain iki3, stronger effect = lower value 0.975 | locus YLR418C, strain cdc73, stronger effect = lower value 0.995 | locus YML016C, strain PPZ1, stronger effect = lower value 1 | locus YML032C, strain rad52, stronger effect = lower value 1 | locus YML120C, strain ndi1, stronger effect = lower value 0.982 | locus YML124C, strain tub3, stronger effect = lower value 0.995 | locus YMR058W, strain fet3, stronger effect = lower value 0.965 | locus YMR078C, strain ctf18, stronger effect = lower value 1 | locus YMR125W, strain sto1, stronger effect = lower value 0.985 | locus YMR129W, stronger effect = lower value 0.975 | locus YMR205C, strain PFK2, stronger effect = lower value 0.946 | locus YMR223W, strain ubp8, stronger effect = lower value 1 | locus YMR231W, strain pep5, stronger effect = lower value 0.946 | locus YMR263W, strain SAP30, stronger effect = lower value 0.996 | locus YMR307W, strain GAS1, stronger effect = lower value 0.92 | locus YNL067W, strain RPL9B, stronger effect = lower value 0.981 | locus YNL071W, strain lat1, stronger effect = lower value 0.949 | locus YNL153C, strain GIM3, stronger effect = lower value 0.988 | locus YNL183C, strain NPR1, stronger effect = lower value 0.99 | locus YNL209W, strain ssb2, stronger effect = lower value 0.996 | locus YNL233W, strain BNI4, stronger effect = lower value 0.991 | locus YNL248C, strain rpa49, stronger effect = lower value 0.963 | locus YNL250W, strain rad50, stronger effect = lower value 1.01 | locus YNL271C, strain bni1, stronger effect = lower value 0.989 | locus YNL298W, strain CLA4, stronger effect = lower value 1 | locus YNL307C, strain MCK1, stronger effect = lower value 1 | locus YNL322C, strain KRE1 (second series), stronger effect = lower value 0.979 | locus YNR049C, strain mso1, stronger effect = lower value 0.97 | locus YNR052C, strain pop2, stronger effect = lower value 0.996 | locus YOL012C, strain htz1 1.12 | locus YOL147C, strain pex11, stronger effect = lower value 0.988 | locus YOR001W, strain rrp6, stronger effect = lower value 0.956 | locus YOR061W, strain CKA2, stronger effect = lower value 0.995 | locus YOR069W, strain VPS5, stronger effect = lower value 1 | locus YOR070C, strain gyp1, stronger effect = lower value 1 | locus YOR080W, strain dia2, stronger effect = lower value 0.978 | locus YOR083W, strain WHI5, stronger effect = lower value 0.971 | locus YOR106W, strain vam3, stronger effect = lower value 0.963 | locus YOR136W, strain idh2, stronger effect = lower value 1 | locus YOR144C, strain elg1, stronger effect = lower value 0.996 | locus YOR184W, strain ser1, stronger effect = lower value 0.969 | locus YOR231W, strain MKK1, stronger effect = lower value 1.01 | locus YOR265W, strain rbl2, stronger effect = lower value 0.975 | locus YOR270C, strain vph1, stronger effect = lower value 0.88 | locus YOR290C, strain snf2, stronger effect = lower value 0.974 | locus YOR316C, strain cot1, stronger effect = lower value 1.01 | locus YPL051W, strain arl3, stronger effect = lower value 1 | locus YPL078C, strain atp4, stronger effect = lower value 0.972 | locus YPL106C, strain sse1, stronger effect = lower value 0.982 | locus YPL240C, strain hsp82, stronger effect = lower value 0.971 | locus YPL256C, strain CLN2, stronger effect = lower value 1.04 | locus YPR119W, strain clb2, stronger effect = lower value 0.995 | locus YPR141C, strain kar3, stronger effect = lower value 1.01 | locus YPR163C, strain tif3, stronger effect = lower value 1.01 | locus YPR167C, strain met16, stronger effect = lower value 0.994 | strain wtn01, stronger effect = lower value 1.01
